# Results taken from the supplement of paper PMC8728848.
# Shown is part of a subset that was picked to be rich in the strongest signals.
# B1: SSP1 (Sclerotinia sclerotiorum), XP_001584968 (protein)
# chain: MGSSHHHHHHSSGLVPRGSHMSLLTTELACTSAPDQVLHLFFQDGQNILEARSPDGGNVWTTQDTIIAKDGDYNGSSMTCYYVDKDANFDNQPSIHLLYMNKDKQLTEKVKRMKGDNPIWEDAKVPDEVRKGPEQYSKLTSGSFNQGTGWNPNGSQWAYFSASKDGKMGIVEIRRTPKDPWHTETILEEKWGDELPGTALACVIGNGKIRVFLQHHDYSIILYENQNNTWHDRGTFIPKDKVQATTPLACTMTKDGSVHLFYVSKSNKIIHCTDGKKEEELINFFPGSKLGATSVENKITLFFRNLNPVNEVGTLENENGSWKHGTTVIPA
# Columns and labels:
# Test in all cases: glycan array binding signal (z-score within array); higher = stronger binding
# Details in all cases: glycan notation: IUPAC condensed, linker removed
# [1] = target: Fuc(a1-2)Gal(b1-3)[Fuc(a1-4)]GlcNAc(b1-2)Man(a1-3)[Fuc(a1-2)Gal(b1-3)[Fuc(a1-4)]GlcNAc(b1-2)Man(a1-3)]Man(b1-4)GlcNAc(b1-4)GlcNAc
# Method in brief: (§1)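 Arrays were curated from the Consortium for Functional Glycomics database, 3228 in total, and kept only where the protein sequence was available. Binding is expressed as a within-array Z-score. This score was averaged across arrays of the same protein sequence at different concentrations or buffers and across linkers, and negative values can be read as non-binding.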
# [2] = target: Fuc(a1-2)Gal(b1-3)[Fuc(a1-4)]GlcNAc(b1-3)[Gal(b1-4)GlcNAc(b1-6)]Gal(b1-4)Glc
# Method in brief: as §1
# [3] = target: Fuc(a1-2)[Gal(a1-3)]Gal(b1-3)GlcNAc
# Method in brief: as §1
# [4] = target: Fuc(a1-2)[Gal(a1-3)]Gal(b1-3)GlcNAc(b1-6)GalNAc
# Method in brief: as §1
# [5] = target: Fuc(a1-2)[Gal(a1-3)]Gal(b1-4)GlcNAc(b1-6)GalNAc
# Method in brief: as §1
# [6] = target: Fuc(a1-3)[Gal(b1-4)]GlcNAc(b1-3)Gal(b1-4)[Fuc(a1-3)]GlcNAc
# Method in brief: as §1
# Gal(a1-3)Gal(b1-3)GlcNAc = target: Gal(a1-3)Gal(b1-3)GlcNAc
# Method in brief: as §1
# [7] = target: Gal(a1-3)[Gal(a1-4)]Gal(b1-4)GlcNAc
# Method in brief: as §1
# Gal(b1-2)Gal = target: Gal(b1-2)Gal
# Method in brief: as §1
# Gal(b1-3)GalNAc = target: Gal(b1-3)GalNAc
# Method in brief: as §1
# [8] = target: Gal(b1-3)GalNAc(a1-3)[Fuc(a1-2)]Gal(b1-4)GlcNAc
# Method in brief: as §1
# [9] = target: Gal(b1-3)GlcNAc(b1-2)Man(a1-3)[Gal(b1-3)GlcNAc(b1-2)Man(a1-6)]Man(b1-4)GlcNAc(b1-4)[Fuc(a1-6)]GlcNAc
# Method in brief: as §1
# [10] = target: Gal(b1-3)[Fuc(a1-4)]GlcNAc(b1-2)Man
# Method in brief: as §1
# [11] = target: Gal(b1-4)GlcNAc(b1-2)[Gal(b1-4)GlcNAc(b1-6)]Man(a1-6)[GlcNAc(b1-4)][Gal(b1-4)GlcNAc(b1-2)[Gal(b1-4)GlcNAc(b1-4)]Man(a1-3)]Man(b1-4)GlcNAc(b1-4)[Fuc(a1-6)]GlcNAc
# Method in brief: as §1
# [12] = target: Gal(b1-4)GlcNAc(b1-3)Gal(b1-4)GlcNAc(b1-2)Man(a1-3)[Gal(b1-4)GlcNAc(b1-3)Gal(b1-4)GlcNAc(b1-2)Man(a1-6)]Man(b1-4)GlcNAc(b1-4)GlcNAc
# Method in brief: as §1
# [13] = target: Gal(b1-4)GlcNAc(b1-3)Gal(b1-4)GlcNAc(b1-3)[Gal(b1-4)GlcNAc(b1-3)Gal(b1-4)GlcNAc(b1-6)]GalNAc
# Method in brief: as §1
# [14] = target: Gal(b1-4)GlcNAc(b1-6)[Gal(b1-3)]GalNAc
# Method in brief: as §1
# Gal3S(b1-4)Glc = target: Gal3S(b1-4)Glc
# Method in brief: as §1
# Gal4S6S(b1-4)GlcNAc = target: Gal4S6S(b1-4)GlcNAc
# Method in brief: as §1
# GalNAc(b1-3)Gal = target: GalNAc(b1-3)Gal
# Method in brief: as §1
# GalNAc(b1-4)Gal(b1-4)Glc = target: GalNAc(b1-4)Gal(b1-4)Glc
# Method in brief: as §1
# GlcA(b1-3)GlcNAc = target: GlcA(b1-3)GlcNAc
# Method in brief: as §1
# [15] = target: GlcA3S(b1-3)Gal(b1-4)GlcNAc(b1-2)Man
# Method in brief: as §1
# [16] = target: GlcNAc(a1-3)Gal(b1-4)GlcNAc
# Method in brief: as §1
# [17] = target: GlcNAc(a1-4)Gal(b1-4)GlcNAc(b1-3)Gal(b1-4)[Fuc(a1-3)]GlcNAc(b1-3)Gal(b1-4)[Fuc(a1-3)]GlcNAc
# Method in brief: as §1
# [18] = target: GlcNAc(b1-3)Gal(b1-4)GlcNAc(b1-6)[Gal(b1-3)]GalNAc
# Method in brief: as §1
# [19] = target: Man(a1-2)Man(a1-3)[Man(a1-6)]Man(a1-6)[Man(a1-2)Man(a1-3)]Man(b1-4)GlcNAc(b1-4)GlcNAc
# Method in brief: as §1
# [20] = target: Man(a1-2)Man(a1-6)[Man(a1-3)]Man(a1-6)[Man(a1-2)Man(a1-2)Man(a1-3)]Man(b1-4)GlcNAc(b1-4)GlcNAc
# Method in brief: as §1
# [21] = target: Man(a1-3)[Man(a1-6)]Man(a1-6)[Man(a1-3)]Man
# Method in brief: as §1
# [22] = target: Neu5Ac(a2-3)Gal(b1-4)GlcNAc(b1-2)Man
# Method in brief: as §1
# [23] = target: Neu5Ac(a2-3)Gal(b1-4)GlcNAc(b1-2)Man(a1-3)[Neu5Ac(a2-3)Gal(b1-4)GlcNAc(b1-2)Man(a1-6)]Man(b1-4)GlcNAc(b1-4)GlcNAc
# Method in brief: as §1
# [24] = target: Neu5Ac(a2-3)Gal(b1-4)GlcNAc(b1-3)Gal(b1-4)GlcNAc
# Method in brief: as §1
# [25] = target: Neu5Ac(a2-3)Gal(b1-4)[Fuc(a1-3)]GlcNAc(b1-6)[Neu5Ac(a2-3)Gal(b1-3)]GalNAc
# Method in brief: as §1
# [26] = target: Neu5Ac(a2-3)Gal6S(b1-4)GlcNAc
# Method in brief: as §1
# [27] = target: Neu5Ac(a2-6)Gal(b1-4)GlcNAc(b1-2)Man(a1-3)[Neu5Ac(a2-6)Gal(b1-4)GlcNAc(b1-2)Man(a1-6)]Man(b1-4)GlcNAc(b1-4)[Fuc(a1-6)]GlcNAc
# Method in brief: as §1
# [28] = target: Neu5Ac(a2-6)Gal(b1-4)GlcNAc(b1-2)[Neu5Ac(a2-6)Gal(b1-4)GlcNAc(b1-4)]Man(a1-3)[GlcNAc(b1-4)][Neu5Ac(a2-6)Gal(b1-4)GlcNAc(b1-2)[Neu5Ac(a2-6)Gal(b1-4)GlcNAc(b1-6)]Man(a1-6)]Man(b1-4)GlcNAc(b1-4)GlcNAc
# Method in brief: as §1
# [29] = target: Neu5Ac(a2-8)Neu5Gc(a2-3)Gal(b1-4)GlcNAc
# Method in brief: as §1
binder,measurement,setting,value
B1,glycan array binding signal (z-score),[1],0.937
same,glycan array binding signal (z-score),[2],-0.405
same,glycan array binding signal (z-score),[3],0.084
same,glycan array binding signal (z-score),[4],7.05
same,glycan array binding signal (z-score),[5],-0.15
same,glycan array binding signal (z-score),[6],-0.07
same,glycan array binding signal (z-score),Gal(a1-3)Gal(b1-3)GlcNAc,2.88
same,glycan array binding signal (z-score),[7],2.85
same,glycan array binding signal (z-score),Gal(b1-2)Gal,0.5
same,glycan array binding signal (z-score),Gal(b1-3)GalNAc,-0.111
same,glycan array binding signal (z-score),[8],3.1
same,glycan array binding signal (z-score),[9],5.12
same,glycan array binding signal (z-score),[10],-0.358
same,glycan array binding signal (z-score),[11],0.197
same,glycan array binding signal (z-score),[12],8.48
same,glycan array binding signal (z-score),[13],-0.003
same,glycan array binding signal (z-score),[14],-0.405
same,glycan array binding signal (z-score),Gal3S(b1-4)Glc,1.38
same,glycan array binding signal (z-score),Gal4S6S(b1-4)GlcNAc,-0.291
same,glycan array binding signal (z-score),GalNAc(b1-3)Gal,2.2
same,glycan array binding signal (z-score),GalNAc(b1-4)Gal(b1-4)Glc,-0.27
same,glycan array binding signal (z-score),GlcA(b1-3)GlcNAc,0.484
same,glycan array binding signal (z-score),[15],-0.535
same,glycan array binding signal (z-score),[16],-0.477
same,glycan array binding signal (z-score),[17],2.28
same,glycan array binding signal (z-score),[18],-0.156
same,glycan array binding signal (z-score),[19],-0.017
same,glycan array binding signal (z-score),[20],-0.467
same,glycan array binding signal (z-score),[21],2.15
same,glycan array binding signal (z-score),[22],0.612
same,glycan array binding signal (z-score),[23],-0.45
same,glycan array binding signal (z-score),[24],0.123
same,glycan array binding signal (z-score),[25],1.79
same,glycan array binding signal (z-score),[26],-0.085
same,glycan array binding signal (z-score),[27],-0.364
same,glycan array binding signal (z-score),[28],0.132
same,glycan array binding signal (z-score),[29],9.08
